According to PubChem BioAssay (Tox21):
Records with an inconclusive call do not appear. Where a call stands in place of a potency, no number is given. The source made the active and inactive calls. Calls come from the whole dose curve; as a rule, active = well fitted cell-killing curve with a large enough effect in the repeat runs; inconclusive = weak or mixed curves; inactive = flat fitted curve, though single readings scatter.

test: qHTS assay to identify small molecule antagonists of the estrogen receptor beta (ER-beta) signaling pathway - cell viability counter screen (AID 1259382); settings: ER-beta-UAS-bla HEK293T viability, CellTiter-Glo luminescence, 16 h; series mostly up to 92.4 µM; note: nearly all actives have a fitted effect of over 55% in size
Text: U.S. Tox21 Program National Center for Advancing Translational Sciences [NCATS] NIH Chemical Genomics Center [NCGC] U.S. Environmental Protection Agency [EPA] National Institutes of Environmental Health Sciences [NIEHS] National Toxicology Program [NTP] U.S. Food and Drug Administration [FDA] Tox21 Assay Overview: Estrogen receptor (ER), a nuclear hormone receptor, plays an important role in development, metabolic homeostasis and reproduction. Two subtypes of ER, ER-alpha and ER-beta, have similar expression patterns with some uniqueness in both types. Endocrine disrupting chemicals (EDCs) and their interactions with steroid hormone receptors like ER causes disruption of normal endocrine function. To identify the compounds that inhibit ER signaling, an ER-beta-UAS-bla GripTite cell line (Life Technologies, Madison, WI, USA) containing a beta-lactamase reporter gene under the control of an UAS response element was used to screen Tox21 10K compound library. The cytotoxicity of the Tox21 compound library against the ER-beta-bla cell line was tested in parallel by measuring the cell viability using CellTiter-Glo assay in the same wells.
Tox21 Assay Protocol Summary: ER-beta-UAS-bla HEK293T cells were dispensed at 2,000 cells/4 uL of assay medium containing 2% charcoal stripped FBS per well into black wall/clear-bottom 1536-well plates using a Multidrop Combi (ThermoFisher Scientific, Waltham, MA) dispenser. After the assay plates were incubated at a 37C and 5% CO2 for 6 hr, 23 nL of compounds dissolved in DMSO, positive controls or DMSO only was transferred to the assay plate by a Pintool station (Kalypsys, San Diego, CA), followed by addition of 1 uL (1nM as final concentration) of 17-beta-estradiol (E2) in assay medium using a Flying Reagent Dispenser (FRD, Aurora Discovery, San Diego, CA). The plates were incubated at 37C and 5% CO2 for 16 hr. Then 1 uL of LiveBLAzer B/G FRET substrate was added using a Flying Reagent Dispenser, the plates were incubated at room temperature for 2 hours, and fluorescence intensity was measured by an Envision plate reader (PerkinElmer, Shelton, CT). For cell viability readout that measures cytotoxicity, 4 uL/well of CellTiter-Glo reagent was added into the assay plates using a FRD. After 30 min incubation at room temperature, the luminescence intensity in the plates was measured using a ViewLux (PerkinElmer) plate reader.

| Compound | Potency |
| --- | --- |
| C(CCOCC1CO1)COCC1CO1 (stereo not given) | inactive |
| C=C(C)[C@@H]1CC=C(C=O)CC1 | inactive |
| O=C(O)c1ccc2[nH]cc(CCCCN3CC=C(c4ccccc4)CC3)c2c1 | inactive |
| CCSC(=O)N(CC)C1CCCCC1 | inactive |
| CC(=O)Nc1cc([As](=O)(O)O)ccc1O | inactive |
| CC1(C)C(=O)NC(=O)NC1=O | inactive |
| CCCCCCBr | inactive |
| Fc1cc(Br)ccc1CBr | inactive |
| CCOP(=O)(N=C1SCCS1)OCC | inactive |
| NC(=O)c1cc([N+](=O)[O-])cc([N+](=O)[O-])c1 | inactive |
| COc1cc(OC)nc(Sc2cccc(Cl)c2C(=O)O)n1 | inactive |
| Nc1c(Br)cc([N+](=O)[O-])cc1[N+](=O)[O-] | inactive |
| CCN(CC)CCOC(=O)C(C)(c1ccccc1)c1ccccc1 | inactive |
| ClC(Br)Br | inactive |
| COc1cc(OC)nc(NC(=O)NS(=O)(=O)c2ncccc2OCC(F)(F)F)n1 | inactive |
| ClCCOCOCCCl | inactive |
| COc1ncc(F)c2nc(S(=O)(=O)Nc3c(F)cccc3F)nn12 | inactive |
| O=C(NCO)NCO | inactive |
| CNC(=O)O/N=C(\C)SC | inactive |
| OCCBr | inactive |

| Compound | Potency |
| --- | --- |
| CNC(=O)N(C)c1nc2ccccc2s1 | inactive |
| COP(=S)(OC)Oc1c(Cl)cc(C)cc1Cl | inactive |
| COC(=O)C1=CCCN(C)C1 | inactive |
| O=NN1CCCCC1 | inactive |
| CCOP(=S)(OCC)Oc1ncn(-c2ccccc2)n1 | inactive |
| CCN(Cc1ccc(Cl)nc1)/C(=C/[N+](=O)[O-])NC | inactive |
| O=[N+]([O-])c1cccc(O)c1 | inactive |
| CC(C)(C)OC(=O)c1ncn2c1[C@@H]1CCCN1C(=O)c1c(Br)cccc1-2 | inactive |
| CC(C)NCC(O)c1ccc(N)c(C#N)c1 (stereo not given) | inactive |
| CCN(CC)c1nc(C)cc(OP(=S)(OC)OC)n1 | inactive |
| CC(C)[N+](=O)[O-] | inactive |
| O=P(O)(Oc1ccccc1)Oc1ccccc1 | inactive |
| [As]#[In] | inactive |
| Nc1ccccc1Cl | inactive |
| c1ccc(N2CCNCC2)cc1 | inactive |
| Oc1c(Cl)cccc1Cl | inactive |
| CCCCN(CCCCO)N=O | inactive |
| CC1(C)CON(Cc2ccccc2Cl)C1=O | inactive |
| CCCCc1ccc(O)cc1 | inactive |
| O=[N+]([O-])c1ccc(CBr)cc1 | inactive |
